Screening data deposited in PubChem BioAssay by National Center for Advancing Translational Sciences (NCATS).
An excerpt weighted towards active compounds, which were near 19% of everything screened.
HT1080-NT tox – kills 2HG-producing HT-1080-NT fibrosarcoma cells. Potency, µM (titrated, usually from 46.1 µM), for the others: top-dose activity, negative = less viability, actives largely listed as cytotoxic. HT-1080-NT fibrosarcoma viability, CellTiter-Glo ATP luminescence, 48 h. actives 1.6% (n = 360,000);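 further: NT is the 2HG producing partner of a matched IDH1 knockdown line; potency means the concentration at half of the fitted maximal effect; 0% = DMSO-treated cells and -100% = media-only wells without cells; nearly all actives have a fitted effect of over 55% in size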
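Toxicity toward the 2HG-producing NT line was scored as %Activity, normalised to DMSO and no-cell wells, from CellTiter-Glo luminescence after 48 hours' treatment.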
DT40 TDP1 no CPT – qHTS for Inhibitors of human tyrosyl-DNA phosphodiesterase 1 (TDP1): qHTS in cells in absence of CPT; DT40 Tdp1-/- hTDP1 cells, no CPT, ATP luminescence, 48 h; Potency, µM (highest dose often 46.2 µM), for the others: top-dose activity change, negative = growth inhibition, usual class: inhibitors; actives 15% (n = 420,000); AID 686978, 2013; further: potency means the concentration at half of the fitted maximal effect; nearly all actives have a fitted effect of over 55% in size
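Compound effects on proliferation are scored in DT40 Tdp1-/-;hTDP1 cells in the absence of CPT. ATP levels (CellTiter-Glo luminescence) are recorded after a ≥48 hr, 37 °C incubation.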
TDP1 cell CPT – DT40-hTDP1 cell growth loss with CPT; chicken DT40 Tdp1-/-;hTDP1 cells + 20 nM CPT, ATP luminescence, 48 h; Potency, µM (series often up to 46.2 µM), for the others: at the top dose activity change, negative = growth inhibition, actives largely listed as inhibitors; actives 12% (n = 420,000); AID 686979; further: potency means the concentration at half of the fitted maximal effect; nearly all actives have a fitted effect of over 55% in size
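Cell growth measured by CellTiter-Glo luminescence after a minimum 48 h, 37 C compound exposure with 20 nM CPT in Tdp1-knockout DT40 cells stably expressing hTDP1, seeded 400/well; qHTS titration format.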
IL1B secr inh – inflammasome signaling inhibition, IL-1 beta readout | THP-1 LPS/ATP IL-1B secretion, AlphaLISA, 16 h; hits give low values | activity change, % at 57.5 µM | actives 4.7% (n = 360,000); in the data active means activity change below about -50%; inconclusive means mostly about -30% to -49%
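THP-1 cells pretreated 1 hr with compounds (up to 57.5 uM final), then stimulated with LPS (250 ng/mL final) plus ATP (1.25 mM final); secreted IL-1B measured by AlphaLISA after 16 hr, decreased signal indicating inhibition.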
HT1080 IDH1KD tx – HT-1080 IDH1 knockdown cell toxicity (counter line) | actives 2% (n = 360,000) | AID 686971 | Potency, µM (titrated, usually from 46.1 µM), inactives show at the top dose activity, negative = toxicity, usual class: cytotoxic | HT-1080 IDH1 knockdown viability, ATP luminescence, 48 h;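 further: potency means the concentration at half of the fitted maximal effect; 0% = DMSO wells and -100% = cell-free medium wells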
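IDH1KD HT-1080 cells, 750/well, RPMI + 5% FBS; compound pinned after 2 h settling; 48 h, 37 °C; CellTiter-Glo luminescence; % activity normalised to DMSO and no-cell wells; curves fitted, classed by r2 and efficacy.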
The depositor's hits bear a star; ? = inconclusive; . = not tested or not shown; [ ] = dose if it differs, or a comment. Unless noted, the call rests on the fitted dose curve; in most records, active means well fitted curve in the direction sought with a large enough effect; inconclusive means small, poorly fitted or top-dose-only effect, or another doubt; inactive means no such curve, though single readings can be large; an effect the other way counts as inactive or inconclusive. Unless noted, on the % scale 0 is the no-effect control and ±100 the full control effect.

SMILES	HT1080-NT tox	DT40 TDP1 no CPT	TDP1 cell CPT	IL1B secr inh	HT1080 IDH1KD tx
O=C1CCCc2ccccc2N1Cc1ccccc1	11%	12µM*	13µM*	24	8%
CC1CCCCN1C(=O)c1cnn2c1NC(=C1CC1)C=C2C(F)F (centres undefined)	7%	?	10%	.	1%
C[C@H](CO)N1C[C@H](C)[C@@H](CN(C)C)Oc2c(NS(=O)(=O)c3cn(C)cn3)cccc2C1=O	-1%	-4%	9%	11	3%
O=C(NNC(=S)NC(=O)c1ccc(F)cc1)c1cccnc1	-21%	18µM*	?	22	-13%
CCC[C@@H](CN[C@@H](CNC)C(C)C)NCCCCc1ccccc1	?	0.82µM*	1µM*	-15	?
Oc1csc(Cc2nc(-c3ccc4ccccc4c3)cs2)n1	-13%	15µM*	?	35	-22%
O=C(NNC(=O)c1ccc2ccccc2c1O)NC1CCCCC1	2%	2%	-16%	-26	0%
Cc1cccc(OCC(O)Cn2c(N3CCCCC3)nc3c2c(=O)n(C)c(=O)n3C)c1 (centres undefined)	-4%	16µM*	?	40	0%
Cc1ccc2c(c1)C1CN(C)CCC1N2Sc1ccccc1[N+](=O)[O-] (centres undefined)	16µM*	16µM*	?	-89*	?
CNC(=O)c1nn(-c2ccc(C)cc2)ccc1=O	3%	8%	5%	21	13%
COc1ccc(/C=N/NC(=O)c2ccc(COc3cccc4cccnc34)cc2)cc1OC	22%	3%	-14%	-5	11%
Fc1ccc(CSc2ccc3nnc(-c4cccnc4)n3n2)cc1	-4%	16µM*	16µM*	?	0%
CCOc1cc(C(=O)N(Cc2nc(-c3ccc(C)cc3)no2)C(C)C)cc(OCC)c1OCC	.	?	16µM*	.	.
O=C(O)Cn1cc(F)c(=O)[nH]c1=O	0%	-2%	-3%	-2	-1%
COc1ccc(N2CCN(C(c3nnnn3CCc3ccccc3)C(C)C)CC2)cc1 (centres undefined)	-4%	18µM*	13µM*	-23	-3%
Nc1ncnc2c1ncn2C1OC(CO)C(O)C1N (centres undefined)	9%	?	-24%	12	0%
C/C(=N\Nc1ncc(Cl)cc1Cl)c1ccccn1	?	0.026µM*	18µM*	0	0.23µM*
Nc1nc(N)nc(-c2cc(F)ccc2O)n1	-17%	?	?	-99*	-20%
CC[C@H](C)[C@H](NC(=O)OCc1ccccc1)C(=O)Nc1ccc(NC(C)=O)cc1	0%	-7%	-19%	-20	9%
COc1cccc(-n2nnc3c(sc4nc(C)cc(C)c43)c2=O)c1	.	-15%	-22%	.	.
COc1ccc(C(=O)NC2CCCc3c2cnn3-c2cccc(C)c2C)o1 (centres undefined)	21µM*	23µM*	21µM*	0	?
Cc1ccnc(NC(=O)COc2ccc3oc4c(c3c2)CCCC4)c1	-13%	12µM*	?	-29	-26%
COc1ccc(/C=C/C(=O)Nc2cc(C)nn2-c2nc3ccccc3[nH]2)cc1	-8%	18µM*	?	-6	-6%
COc1cccc(NC(=O)CSc2nnc3scc(-c4ccc(Cl)cc4)n23)c1	.	18µM*	?	.	.
COc1ccc(C)cc1NC(=O)C(=O)c1cn(CC(=O)N2CCCC2)c2ccccc12	-3%	18µM*	?	0	3%
SMILES	HT1080-NT tox	DT40 TDP1 no CPT	TDP1 cell CPT	IL1B secr inh	HT1080 IDH1KD tx
COc1ccccc1NC(=O)c1cc2c(=O)n(C)c3ccccc3c2n1C	11%	15µM*	?	?	-1%
CC(C)(C)c1csc(NC(=O)c2c(F)c(F)c(F)c(F)c2F)n1	-2%	?	?	-55*	11%
COC(/C=C/Nc1ccc(OC)cc1)=C(C#N)C#N	-12%	1%	-7%	-59*	-1%
CCCCCSc1nc2sc3c(c2c(=O)n1-c1ccc(OC)cc1)CCN(C(C)=O)C3	.	26µM*	?	.	.
COc1ccccc1N1CCN(C(=O)c2sc3nc(-c4ccccc4)cn3c2C)CC1	-23%	18µM*	16µM*	-76*	-13%[9.24 µM]
Cc1ccc(-c2csc(/C(C#N)=C(\O)CN3CCN(C(=O)c4ccco4)CC3)n2)cc1	6%	-21%	3%	-4	7%
Cc1cc(C)cc(CN2CCC(Oc3ccc(C(=O)N4CCCC4)cc3)CC2)c1	?	23µM*	21µM*	?	?
Cn1cc(C[C@H](NC(=O)OC(C)(C)C)C(=O)N[C@@H](CO)Cc2ccccc2)c2ccccc21	-7%	?	18µM*	-6	0%
COc1ccc(C(=O)N(Cc2cc3cccc(C)c3nc2N(C)C)CC2CCCO2)cc1 (centres undefined)	.	-4%	-3%[9.04 µM]	.	.
C=CCn1c(C)cc(C(=O)CN2C(=O)c3ccccc3S2(=O)=O)c1C	-5%	-21%	-31%	-3	-2%
CNC(=O)/C=C1\NC(C)(C)Cc2ccccc21	?	-16%	-2%	7	?
O=C(Nc1ccc2nc(SCC(=O)N3CCOCC3)sc2c1)c1cccc(Cl)c1	.	18µM*	15µM*	.	.
O=C(c1cnn(C(=O)c2ccco2)c1)c1cc(Cl)cc(Cl)c1O	-6%	-21%	-23%	6	6%
CC1CCCC(C)N1/N=C/c1ccc(O)c(O)c1 (centres undefined)	-11%	23µM*	-17%	52	1%
COc1ccc(CNC(=O)CN2C(=O)COc3ccc(S(=O)(=O)N4CCOCC4)cc32)cc1	10%	14%	-22%	24	8%
